Compounds with a hit are over-represented: about 6.7% of the library has one in this group of screens.
Pf Dd2 growth: P. falciparum Dd2 growth inhibitors, primary screen, SYBR Green fluorescence, single dose replicates | 72 h; active compounds read low | activity change, % at 10 µM | AID 1159554, 2015 | 94,000 tested, 2.3% active; in the data active = activity change below about -80%; inconclusive = no clear call, values can overlap the other calls
T cruzi growth-1: T. cruzi intracellular proliferation inhibitors, primary screen, cell-based, beta-gal Tulahuen parasites, NIH3T3 host, luminescence | T. cruzi beta-gal in NIH3T3, GalScreen luminescence, 90 h | inhibition, % at 8.34 µM | 77,000 tested, 5.9% active | AID 624255, 2012;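 active = mean inhibition above about 93%, with at least 55% of replicates each passing it, limit read from the data, passing the limit was not always enough; inconclusive = only one of those two conditions holds; inactive = neither condition holds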
C diff growth: C. difficile growth inhibitors, primary screen, HTS | Clostridium difficile clinical isolate growth, OD600, 24 h; active compounds read low | growth activity, negative = inhibition, % at 16 µg/mL (by protocol) | 86,000 tested, 0.25% active | AID 1259249, 2017;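 active = mean growth activity at or below -80% and every replicate also at or below -80%; inconclusive = mean at or below -80% but some replicate above -80%; inactive = mean growth activity above -80%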;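 also: 0% = DMSO wells and -100% = levofloxacin 16 µg/mL wells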
T cruzi growth-2: T. cruzi intracellular proliferation inhibitors, confirmation, cell-based, NIH3T3 host, beta-gal parasite, luminescence, cherry-pick. inhibition, % at 8.35 µM. AID 651739, 2012. shares compounds with T cruzi growth-1. 5,600 tested, 72% active. T. cruzi beta-gal in NIH3T3, GalScreen luminescence, 90 h;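 active = mean replicate inhibition above about 95% and at least 55% of replicates individually reaching it, limit read from the data; inconclusive = only one of the two criteria is met; inactive = neither criterion is met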
T cruzi growth-3: inhibitors of intracellular T. cruzi replication, confirmation, NIH3T3 host cells, beta-gal parasites, cherry-pick, set 2 | AID 651740, 2012 | shares compounds with T cruzi growth-1 | T. cruzi beta-gal in NIH3T3, GalScreen luminescence, 90 h | inhibition, % at 2.09 µM | 5,600 tested, 21% active;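 active = mean inhibition above about 95%, with at least 55% of replicates also reaching it, limit read from the data; inconclusive = meets just one of the two conditions; inactive = meets neither condition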;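 also: plate controls were neutral control median for no effect and positive control median for full effect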
3T3 cytotox: cytotoxicity in mouse NIH/3T3 fibroblasts, confirmation, cytotoxicity control for T. cruzi proliferation inhibitor project, cell-based, cherry-pick, single point; AID 651742, 2012; NIH/3T3 viability, CellTiter-Glo ATP luminescence, 90 h; shares compounds with T cruzi growth-1; cytotoxicity (signal decrease), % at 8.35 µM; 5,600 tested, 14% active;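 active = mean signal decrease across replicates above about 35% based on untreated-well scatter, with enough replicates individually passing, limit read from the data; inconclusive = no rule stated though some were filed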;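 also: 0% = median of neutral control wells and 100% = median of positive control wells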
NIH3T3 tox 2: NIH/3T3 fibroblast cytotoxicity, confirmation, cytotoxicity control, cell-based, cherry-pick, single point, set 2 | shares compounds with T cruzi growth-1 | NIH/3T3 viability, CellTiter-Glo ATP luminescence, 90 h | inhibition, % at 24.9 µM | 5,600 tested, 56% active;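 active = mean loss of cell viability signal at or above a set limit, and enough replicates individually reaching it; inconclusive = meets only the mean limit or only the replicate share; inactive = meets neither condition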;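 also: 0% = median of neutral control wells and 100% = median of positive control wells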
* = called active by the depositor; ? = inconclusive; . = no result given.

SMILES	Pf Dd2 growth	T cruzi growth-1	C diff growth	T cruzi growth-2	T cruzi growth-3	3T3 cytotox	NIH3T3 tox 2
Cc1ccc(S(=O)(=O)N(C)C[C@H]2Oc3c(NC(=O)Nc4cccc5ccccc45)cccc3C(=O)N([C@H](C)CO)C[C@H]2C)cc1	-40	.	-3	.	.	.	.
C[C@@H]1CN([C@H](C)CO)S(=O)(=O)c2ccc(C#CC3CC3)cc2O[C@H]1CN(C)CC1CCOCC1	-10	?	-4	101*	27	50*	91*
CC(=O)N(C)C[C@@H]1Oc2cc(C#CC3CCCCC3)ccc2S(=O)(=O)N([C@H](C)CO)C[C@H]1C	-54	?	-16	108*	93	32	64*
C[C@H]1CN([C@@H](C)CO)C(=O)c2cc(NS(=O)(=O)c3ccc(Cl)cc3)ccc2O[C@H]1CN(C)Cc1ccc(-c2ccccc2)cc1	10	31	10	.	.	.	.
CC(C)C#Cc1ccc([C@H]2[C@@H](C#N)N(C(=O)C3CC3)[C@@H]2CO)cc1	7	79	-3	.	.	.	.
C[C@H]1CN([C@@H](C)CO)S(=O)(=O)c2ccc(/C=C/c3ccccc3)cc2O[C@H]1CN(C)C(=O)c1ccc2c(c1)OCO2	-72	?	11	103*	93	33	?
C[C@H](CO)N1C[C@H](C)[C@H](CN(C)Cc2ccc(C(=O)Nc3ccccc3N)cc2)Oc2ccc(NC(=O)c3ccncc3)cc2CC1=O	-49	74	0	.	.	.	.
COc1ccc(-c2ccc([C@@H]3[C@@H](CO)N(C(=O)NC4CCCC4)[C@H]3C#N)cc2)cc1	-34	?	8	30	-5	-2	-12
C[C@@H]1CCCCO[C@@H](CN(C)S(=O)(=O)c2ccc(Cl)cc2)[C@H](C)CN([C@@H](C)CO)C(=O)c2cc(NC(=O)Nc3ccc(F)cc3)ccc2O1	-73	89	-1	.	.	.	.
C[C@@H]1CN([C@@H](C)CO)C(=O)Cc2cc(NC(=O)c3ccncc3)ccc2O[C@H]1CN(C)Cc1ccc2c(c1)OCO2	-1	-42	-2	.	.	.	.
CCC(=O)N(C)C[C@@H]1Oc2cc(C#CCN(C)C)ccc2S(=O)(=O)N([C@H](C)CO)C[C@@H]1C	3	94	-2	.	.	.	.
Cc1noc(C)c1S(=O)(=O)Nc1ccc2c(c1)C(=O)N([C@@H](C)CO)C[C@H](C)[C@@H](CN(C)CC1CC1)O2	-34	84	2	.	.	.	.
CO[C@@H]1CN(C)C(=O)c2ccc(NC(=O)c3cc(C)on3)cc2OC[C@@H](C)N(CC2CC2)C[C@@H]1C	-3	-1	.	.	.	.	.
C[C@H]1CN([C@@H](C)CO)S(=O)(=O)c2ccc(-c3ccncc3)cc2O[C@H]1CN(C)Cc1cncnc1	-7	104*	0	100*	77	?	34*
O=C(NCC[C@@H]1CC[C@@H](NC(=O)Nc2cc(F)ccc2F)[C@@H](CO)O1)Nc1ccc(Cl)cc1	-2	10	4	.	.	.	.
C[C@@H]1CN([C@H](C)CO)C(=O)c2cc(NS(=O)(=O)c3ccc(Cl)cc3)ccc2O[C@@H]1CN(C)C(=O)Nc1ccc(C(F)(F)F)cc1	19	8	.	.	.	.	.
CCCN(C)C[C@@H]1OCc2cnnn2CCCC(=O)N([C@@H](C)CO)C[C@H]1C	8	9	-4	.	.	.	.
CCCC#Cc1ccc2c(c1)O[C@@H](CN(C)C(=O)C1CCC1)[C@@H](C)CN([C@H](C)CO)S2(=O)=O	-31	104*	5	110*	57	2	34*
CCS(=O)(=O)N1Cc2cc(C(=O)O)nc(-c3cccc(-c4ccc(C#N)cc4)c3)c2[C@H]1CCO	29	.	7	.	.	.	.
C[C@@H]1CN([C@H](C)CO)C(=O)Cc2cc(NC(=O)Cc3cn(C)c4ccccc34)ccc2O[C@H]1CN(C)Cc1ccc(-c2ccccc2)cc1	-18	83	2	.	.	.	.
COC(=O)C[C@@H]1CC[C@@H]2[C@@H](COc3ccc(NC(=O)Nc4ccc(C#N)cc4)cc3C(=O)N2C)O1	5	74	7	.	.	.	.
O=C(C1CCCC1)N1CC(=O)N2[C@H](CO)[C@@H](c3ccc(-c4cccnc4)cc3)[C@@H]2C1	6	.	-2	.	.	.	.
COc1ccc(NC(=O)N[C@@H]2CC[C@@H](CCNC(=O)c3ccccc3F)O[C@@H]2CO)cc1	1	1	0	.	.	.	.
CN1C(=O)c2cc(NC(=O)C3CCOCC3)ccc2OC[C@@H]2O[C@H](CC(=O)NCC3CCCCC3)CC[C@@H]21	.	-4	-7	.	.	.	.
C[C@H]1CN([C@@H](C)CO)C(=O)c2cc(NS(=O)(=O)c3cccs3)ccc2O[C@H]1CN(C)C(=O)Nc1ccc2c(c1)OCO2	2	13	.	.	.	.	.
SMILES	Pf Dd2 growth	T cruzi growth-1	C diff growth	T cruzi growth-2	T cruzi growth-3	3T3 cytotox	NIH3T3 tox 2
CO[C@H]1CN(C)C(=O)c2cc(NC(=O)C3CCC3)ccc2OC[C@@H](C)N(C)C[C@H]1C	15	-34	.	.	.	.	.
O=C(NCCc1ccccc1)[C@H]1[C@H](CO)[C@H]2Cn3c(cccc3=O)[C@@H]1N2C(=O)C1CCCC1	4	79	4	.	.	.	.
C[C@H]1CN([C@@H](C)CO)S(=O)(=O)c2ccc(/C=C/c3ccccc3)cc2O[C@H]1CN(C)Cc1cncnc1	-48	103*	-2	95*	78	57*	46*
CCC(=O)N1C[C@H](O)COC[C@H]2O[C@H](CC(=O)NCC3CCCCC3)CC[C@@H]21	3	74	-3	.	.	.	.
COc1ccccc1CNC(=O)C[C@H]1C[C@H]2c3cc(NC(=O)NC4CCCC4)ccc3O[C@H]2[C@H](CO)O1	-19	109*	6	108*	28	-5	9
C[C@@H]1CN([C@@H](C)CO)C(=O)Cc2cc(NS(=O)(=O)c3cn(C)cn3)ccc2O[C@H]1CN(C)C(=O)Nc1ccccc1	-22	18	1	.	.	.	.
C[C@@H]1CCCCO[C@@H](CN(C)S(=O)(=O)c2ccc(F)cc2)[C@@H](C)CN([C@@H](C)CO)C(=O)c2cc(NC(=O)c3ccccc3)ccc2O1	-70	.	1	.	.	.	.
Cc1ccccc1-c1ccc([C@H]2[C@@H](CO)N3CCCCN(C(=O)NC4CCCC4)C[C@H]23)cc1	-31	115*	-1	108*	99*	20	106*
CCC(=O)Nc1ccc2c(c1)C(=O)N(C)C[C@H](OC)[C@@H](C)CN(C(=O)c1ccccc1F)[C@H](C)CO2	-7	-34	.	.	.	.	.
